Results: article PMC4336329 (PLoS ONE, 2015)
Screen size: about 310,000 compounds; about 14,000 (4.5%) showed an effect of 50% or more. Effects have a minus sign here. The full list was thinned out, with strong results kept by preference.

biological target: human ether-à-go-go-related gene (hERG) potassium channel (human, UniProt Q12809); experiment: primary screen, population patch clamp on CHO cells stably expressing hERG; higher = less effect of the substance
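Further: peak tail current of the secondary pulse compared with the same well before compound.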

human ether-à-go-go-related gene (hERG) potassium channel, sequence (Q12809 whole entry, looked up): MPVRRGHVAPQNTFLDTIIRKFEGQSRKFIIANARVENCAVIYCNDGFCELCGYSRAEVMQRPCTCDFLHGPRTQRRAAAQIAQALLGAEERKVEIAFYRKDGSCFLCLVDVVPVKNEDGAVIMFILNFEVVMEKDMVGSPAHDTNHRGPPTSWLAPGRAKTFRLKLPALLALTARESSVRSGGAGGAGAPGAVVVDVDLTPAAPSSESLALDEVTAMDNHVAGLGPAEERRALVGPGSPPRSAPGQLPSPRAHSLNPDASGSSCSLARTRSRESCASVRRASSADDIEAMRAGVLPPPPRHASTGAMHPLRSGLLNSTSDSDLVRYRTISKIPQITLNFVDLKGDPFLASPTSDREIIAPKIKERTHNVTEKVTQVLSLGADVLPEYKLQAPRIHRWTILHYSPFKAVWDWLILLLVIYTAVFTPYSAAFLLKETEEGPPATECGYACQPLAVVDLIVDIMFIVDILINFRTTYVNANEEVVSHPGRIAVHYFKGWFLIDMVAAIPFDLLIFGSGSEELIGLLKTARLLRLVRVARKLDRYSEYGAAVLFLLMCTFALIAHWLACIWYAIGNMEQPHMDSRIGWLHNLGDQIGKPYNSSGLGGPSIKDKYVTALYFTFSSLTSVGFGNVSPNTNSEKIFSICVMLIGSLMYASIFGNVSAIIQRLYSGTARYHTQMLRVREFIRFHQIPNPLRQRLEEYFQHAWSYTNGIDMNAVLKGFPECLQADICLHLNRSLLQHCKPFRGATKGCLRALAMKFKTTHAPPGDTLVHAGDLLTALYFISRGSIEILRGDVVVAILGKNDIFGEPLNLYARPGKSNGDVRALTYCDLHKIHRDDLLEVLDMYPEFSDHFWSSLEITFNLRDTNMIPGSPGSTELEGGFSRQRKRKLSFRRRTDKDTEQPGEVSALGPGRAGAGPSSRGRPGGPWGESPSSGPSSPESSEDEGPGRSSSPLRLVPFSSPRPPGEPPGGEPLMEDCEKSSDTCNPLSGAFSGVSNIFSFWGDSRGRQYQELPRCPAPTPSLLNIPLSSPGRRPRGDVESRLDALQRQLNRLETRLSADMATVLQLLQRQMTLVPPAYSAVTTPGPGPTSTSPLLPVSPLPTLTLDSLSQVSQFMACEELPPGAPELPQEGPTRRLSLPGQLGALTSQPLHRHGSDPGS

Point of comparison: `Cc1ccc2oc(C(=O)N(Cc3ccncc3)CC3CCCO3)c(C)c2c1` (centres unmarked), “hERG current change (%, negative = inhibition) at 10uM” value -34.9%. Against it:
- C=C1C(=O)C=C2CN(C(=O)c3ccccc3)[C@@](Cc3ccc(F)cc3)(C(=O)OC)[C@@H]12 — higher, -3.22%
- CCOc1ccc(N2C(=O)CC(N3CCN(C(=O)c4ccco4)CC3)C2=O)cc1 (centres unmarked) — higher, -9.91%
- Cc1cc(C)n(C(=O)CNC(=O)C(c2ccccc2)c2ccccc2)n1 — higher, -3%
- CN(C)c1ccc(NC(=O)c2cccc([N+](=O)[O-])c2)c2ccccc12 — higher, -4.86%
- COc1cc(C=O)ccc1OCCCOc1ccc([N+](=O)[O-])cc1 — higher, -10.8%
- O=C(COC(=O)C1(c2ccc(F)cc2)CCCC1)NCc1ccco1 — higher, -2.02%
- CCC(C)NC(=O)c1ccc(C(=O)c2ccccc2)cc1 (centres unmarked) — higher, 12.7%
- O=C(c1cnn2c1NC(c1ccc(Br)cc1)CC2C(F)(F)F)N1CCN(C23CC4CC(CC(C4)C2)C3)CC1 (centres unmarked) — higher, -7.5%
- O=C(c1cnn2c1NC(c1ccc(Br)cc1)CC2C(F)(F)F)N1CCN2CCCC2C1 (centres unmarked) — lower, -63.5%
- CN1CCN(C(=O)c2cnn3c2NC(c2ccccc2)CC3C(F)(F)F)CC1 (centres unmarked) — higher, 17.1%
- Cc1ccc2oc(C(=O)N(Cc3ccc(N(C)C)cc3)CC3CCCO3)c(C)c2c1 (centres unmarked) — higher, -14.8%
- CCCc1ccc2oc(C(=O)N(C)Cc3cnccn3)c(C)c2c1 — higher, -10.9%
- CCCc1ccc2oc(C(=O)N(C)Cc3nccs3)c(C)c2c1 — lower, -48.3%
- Cc1ccc2c(C)c(C(=O)N(Cc3ccncc3)CC3CCCO3)oc2c1C (centres unmarked) — lower, -51.9%
- Cc1c(C(=O)N(Cc2ccc(N(C)C)cc2)CC2CCCO2)oc2ccccc12 (centres unmarked) — higher, -26.5%
- Cc1c(C(=O)N(Cc2ccncc2)CC2CCCO2)oc2c(F)cccc12 (centres unmarked) — higher, -27.1%
- CCCc1ccc2oc(C(=O)N(Cc3ccncc3)CC3CCCO3)c(C)c2c1 (centres unmarked) — lower, -71.6%
- CCCc1ccc2oc(C(=O)N(C)CCn3ccnc3C)c(C)c2c1 — lower, -61.4%
- COc1ccc(/C=N/NC(=S)Nc2ccccc2)cc1COc1ccc(Br)cc1 — higher, -1.6%
- Cc1cc(Oc2ccc(C#N)cc2)nc(NCc2ccccc2)n1 — higher, 2.36%
- O=C1CN(C(=O)C2CC2)c2ccccc2N1 — higher, -15.8%
- CC(C)(C)OC(=O)N1CCC(NC(=O)c2[nH]cnc2C(=O)Nc2ccccc2)CC1 — higher, -15%
- CNC(=O)COC(=O)c1cccc(S(=O)(=O)N2CCN(c3ccc(F)cc3)CC2)c1 — higher, -0.232%
- N#Cc1nccnc1N1CCN(C(=O)Nc2ccccc2)CC1 — higher, 5.22%
- CCc1cc2ccc(C)cc2nc1SCC(=O)N1CCN(C(=O)c2ccco2)CC1 — lower, -56%
- CCc1cc2ccc(C)cc2nc1SCC(=O)NNC(=O)c1ccco1 — higher, 12%
- COc1cc2cc(C)c(SCC(=O)N3CCOCC3)nc2cc1OC — higher, -1.12%
- CCc1cc2cccc(C)c2nc1SCC(=O)NNC(=O)c1ccco1 — higher, -0.00372%
- Cc1cc2cc3c(cc2nc1SCC(=O)N1CCN(C(=O)c2ccco2)CC1)OCO3 — lower, -35.3%
- CCc1cc2cc3c(cc2nc1SCC(=O)N1CCN(C(=O)c2ccco2)CC1)OCO3 — higher, -28.7%
- CCc1cc2cccc(C)c2nc1SCC(=O)N1CCN(C(=O)c2ccco2)CC1 — lower, -54.4%
- CCc1cc2cc(C)cc(C)c2nc1SCC(=O)N1CCN(C(=O)c2ccco2)CC1 — higher, -16.2%
- COc1cc2cc(C)c(SCC(=O)N3CCN(C(=O)c4ccco4)CC3)nc2cc1OC — lower, -66%
- CCc1cc2cc(C)ccc2nc1SCC(=O)N1CCN(C(=O)c2ccco2)CC1 — lower, -53.4%
- CCc1cc2cc(C)ccc2nc1SCC(=O)NNC(=O)c1ccco1 — higher, 21.9%
- CCc1cc2ccc(OC)cc2nc1SCC(=O)N1CCN(C(=O)c2ccco2)CC1 — lower, -49.1%
- O=C(CC1C(=O)NCCN1Cc1cccc(C(F)(F)F)c1)NCCc1cnccn1 (centres unmarked) — higher, 7.22%
- O=C(COC(=O)c1cc(Cl)ccc1O)NC(=O)NCc1ccccc1 — higher, 4.6%
- COC(=O)C(CSCc1ccccc1)NC(=O)CSc1nc(C)cc(=O)[nH]1 (centres unmarked) — higher, 18.4%
- CN(c1ccccc1)S(=O)(=O)c1ccc(C(=O)NCCc2ccc(F)cc2)cc1 — higher, -21.1%
- CC(=O)Nc1ccc(/C(C)=N/NC(=O)c2ccc(CN3CCOCC3)cc2)cc1 — higher, 25.2%
- Br.CC1CCCC(C)N1Cc1cn2ccccc2n1 (centres unmarked) — higher, 7.29%
- Cc1nn(CC(=O)Nc2ccccn2)c(C)c1Br — higher, 15.3%
- Nc1ccc2ncccc2c1N — higher, 6.47%
- CSc1ccc(CCNS(=O)(=O)c2c(C)[nH]c(C)c2C(=O)N2CCCCC2)cc1 — higher, -15.2%
- COc1ccc(CCNC(=O)c2cc(=O)n(C)c(=O)n2C)cc1OC — higher, -0.242%
- Cc1ccc(-n2c(SCC(=O)OC(C)C)nnc2-c2ccco2)cc1 — lower, -37.7%
- Cc1cccc(C(=O)Oc2ccccc2/C=N/NC(=O)c2ccc(NC(=O)C(C)(C)C)cc2)c1 — higher, -4.88%
- CN1C=CC2=C(C#N)C(N)C(C#N)(C#N)[C@H](c3ccccc3)[C@H]2C1 (some centres unmarked) — higher, -4.67%
- O=C(CSc1nnnn1-c1ccccc1)N1CCN(C(=O)c2ccco2)CC1 — lower, -49.4%
- Cc1ccc(-n2nnnc2SCC(=O)N2CCN(C(=O)c3ccco3)CC2)c(C)c1 — lower, -76%
- Cc1ccc(-n2nnnc2SCC(=O)NNC(=O)c2ccco2)c(C)c1 — higher, -4.35%
- COc1ccccc1NC(=O)c1cnc(SC)nc1 — higher, 19.2%
- O=C(O)C(=O)O.O=S(=O)(c1ccc(Cl)cc1)N1CCC(N2CCOCC2)CC1 — higher, -11.5%
- Cn1ncc2c(Nc3ccc(O)cc3)nc(Cl)nc21 — higher, 5.53%
- COc1ccc(NCc2nnc(SCCN3CCCCC3)n2-c2ccc(C)cc2)cc1 — lower, -66.7%
- COc1ccc(C(=O)CSc2nnc(CN3CCCCC3)n2-c2ccc(F)cc2)cc1OC — higher, 6.33%
- Cc1ccccc1OCc1nnc(SCCN2CCCC2)n1-c1ccccc1.Cl — lower, -65.3%
- Cc1ccccc1OCc1nnc(SCC(=O)O)n1-c1ccccc1 — higher, 14.4%
- Cn1c(CNc2ccc(Cl)cc2)nnc1SCCN1CCCCC1 — lower, -46.4%
- COc1ccc(-n2c(CNc3ccc(C)cc3)nnc2SCc2ccccc2)cc1 — higher, -7.09%
- Cc1ccccc1OCc1nnc(SCC(=O)O)n1-c1cccc(Cl)c1 — higher, 5.63%
- COc1ccc(C(=O)CSc2nnc(CN3CCCCC3)n2-c2ccc(F)cc2)cc1 — lower, -57.7%
- COc1ccc(C(=O)CSc2nnc(CN3CCCC3)n2-c2ccc(F)cc2)c(OC)c1 — higher, -23%
- O=C(CCN1CCOCC1)Nc1c(-c2ccccc2)c2cc(Br)ccc2[nH]c1=O — higher, -11.9%
- CC(=O)Nc1ccc(C(=O)Nc2cccc(S(=O)(=O)NC3=NCCC3)c2)cc1 — higher, 4.95%
- CC(C)(O)C#Cc1ccc(CN2CCN(Cc3ccccc3)C(CCO)C2)s1 (centres unmarked) — higher, 4.64%
- CCOc1cc(C)c(S(=O)(=O)Nc2ccc3cn[nH]c3c2)cc1C — higher, 25.2%
- N#CC1(NC(=O)CSc2nnc(Nc3ccccc3F)s2)CCCC1 — higher, 0.45%
- COc1cc(OC)cc(C(=O)OCC(=O)NCCCc2ccccc2)c1 — higher, 12.2%
- C=CCN1C(=O)N/C(=C/c2ccc(C)o2)C1=O — higher, 9.15%
- COC(=O)c1ccc(C2c3[nH]c4ccccc4c3C[C@H]3C(=O)N(C4CCN(Cc5ccccc5)CC4)CC(=O)N23)cc1 (some centres unmarked) — higher, -10%
- CSCC[C@H](NC(=O)C1=NN(c2c(F)c(F)cc(F)c2F)C(=O)CC1)c1nc2ccccc2[nH]1 — higher, -13.3%
- COc1ccc([N+](=O)[O-])cc1NC(=O)C1CCCN1S(=O)(=O)c1cccs1 (centres unmarked) — higher, -18.1%
- COc1ccc(NC(=O)C/C(C)=N/NC(=O)c2ccncc2)c([N+](=O)[O-])c1 — lower, -59.8%
- COc1ccc(NC(=O)c2cccs2)c([N+](=O)[O-])c1 — higher, -3.28%
- COc1ccc(NC(=O)C/C(C)=N/NC(=O)c2cccs2)c([N+](=O)[O-])c1 — lower, -54.4%
- CC(=O)Nc1ccccc1NC(=O)C/C(C)=N/NC(=O)c1ccncc1 — higher, 19.6%
- COc1ccc(OCC(=O)N/N=C(\C)CC(=O)Nc2cccc([N+](=O)[O-])c2)cc1 — lower, -53.8%
- COc1ccc(-c2nnc(NC(=O)C3CCCN3S(=O)(=O)c3cccs3)o2)cc1 (centres unmarked) — higher, -3.47%
- COc1ccc(NC(=O)C2CCCN2S(=O)(=O)c2cccs2)c([N+](=O)[O-])c1 (centres unmarked) — lower, -68.3%
- CCC(=O)N/N=C(\C)CC(=O)Nc1cccc([N+](=O)[O-])c1 — higher, 9.57%
- COc1cc(NC(=O)C/C(C)=N/NC(=O)c2cccs2)c(OC)cc1Cl — higher, -14.4%
- COc1ccc(NC(=O)C/C(C)=N/NC(=O)COc2ccc(OC)cc2)cc1 — higher, -18.8%
- COc1ccc(NC(=O)C/C(C)=N/NC(=O)c2ccco2)c([N+](=O)[O-])c1 — higher, -33.9%
